This is part of a sample that, as a whole, favours compounds with a hit. Of some 83,000 tested, about 20% had one in any assay.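 Growth was measured after 48 h exposure to one concentration of compound in 96-well plates. Values under 10 count as active.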 A number with no mark means an inactive call. Activity calls are given as the source filed them. Where a SMILES comes first, the peptide text is derived from it. Bridges are numbered along the chain shown (N, C = ends). [ ]: non-standard residue; d: D form. The star is where a group is joined. ξ: configuration not given here. ξNMePhe(4-NMe2) = CNC(Cc1ccc(N(C)C)cc1)C(=O)O; Picolinoyl(3-OH) = O=C(c1ncccc1O)*; ξPip(4-oxo) = O=C1CCNC(C(=O)O)C1; Phg = N[CH](C(=O)O)c1ccccc1; Abu = CC[CH](N)C(=O)O
Each compound was assayed on UACC-257 melanoma (assay: NCI-60 one-dose screen, 48 h (100 = growth as untreated, 0 = no growth, -100 = all killed)). Settings: 10 µM.

| Structure (SMILES) | growth [%] |
| --- | --- |
| CCC(C#N)(CC)c1ccccc1 | 104 |
| CC(=O)c1ccc(C(C)(C)C)cc1 | 97.2 |
| CC(C)OC(=O)c1cc(NC(=S)OC(C)C)ccc1Cl | 78.9 |
| Cc1cc2ccccc2c(O)c1C#N | 106 |
| OCCN1CCOCC1 | 99.7 |
| CC(=O)Oc1ccc(Br)cc1C(=O)O | 101 |
| C#CCSc1nnnn1-c1ccc(Br)c(C)c1 | 83.5 |
| c1ccc2c(c1)Sc1ccccc1S2 | 99.9 |

These compounds were tested on M14 melanoma in the same assay as above. Settings: 10 µM.

| Structure (SMILES) | growth |
| --- | --- |
| N#CC1(Nc2ccc3c4c(cccc24)CC3)CCCCC1 | 113% |
| CC1CCCC(CC(N)=O)CC1 (centres undefined) | 108% |
| CCOc1ccc(/C=N/N=C(N)N)cc1OCC | 99.3% |
| COc1ccc2c(NCCCCCCCCNc3c4ccccc4nc4cc(OC)ccc34)c3ccccc3nc2c1 | -100% (active) |
| C/C(=C\c1ccc([N+](=O)[O-])cc1)C(=O)O | 95.1% |
| Cc1cccc(C(=O)N(C(C)C)C(C)C)c1 | 96.1% |
| CC1(C)/C(=C\CO)C2CCC1C2 (centres undefined) | 103% |
| O=[N+]([O-])c1ccc(/C=C/C=C/c2ccccc2)c(Cl)c1 | 106% |
| COc1cccc(Sc2ccc([N+](=O)[O-])c3no[n+]([O-])c23)c1 | 72.1% |
| CC1CC(O)CC(C)(C)C1 (centres undefined) | 108% |
| Clc1ccc(-c2n[nH]c3c2Cc2ccccc2-3)cc1Cl | 100% |
| CC1OC(Oc2c(-c3ccc(O)c(O)c3)oc3cc(O)cc(O)c3c2=O)C(O)C(O)C1O (centres undefined) | 106% |
| C#CCSc1nnnn1-c1ccc(Br)c(C)c1 | 94.8% |
| c1ccc2c(c1)Sc1ccccc1S2 | 103% |

The compounds below were run on HCT-15 colon in the same assay as above. Settings: 10 µM.

| Structure (SMILES) | growth |
| --- | --- |
| CCCC1(c2ccccc2)NC(=O)NC1=O (centres undefined) | 108% |
| O=C(NN=C1CCCCC1)C(=O)NN=C1CCCCC1 | 108% |
| CC(=O)OC(OC(C)=O)C1CCCO1 (centres undefined) | 104% |
| Nc1ncnc2[nH]ncc12 | 5.92% (active) |
| Cc1ccc(C(=O)c2ccccc2)c(C)c1 | 105% |
| O=C(c1ccc(Cl)cc1)c1ccccc1Cl | 95.8% |
| COc1cc2c(cc1O)CC[C@@H]1C2CC[C@@]2(C)C1CC[C@@H]2O (some centres undefined) | 29.9% |
| CC(=O)OCC1=CC2OC(=O)C3=COC(OC4OC(CO)C(O)C(O)C4O)C1C32 (centres undefined) | 112% |
| CC1(C)N=C(N)N=C(N)N1c1cccc(Br)c1 | 32.4% |
| Oc1ccccc1-c1nnco1 | 100% |
| CO[C@H]1C[C@@H]2CC[C@@H](C)[C@@](O)(O2)C(=O)C(=O)N2CCCC[C@H]2C(=O)O[C@H]([C@H](C)C[C@@H]2CC[C@@H](O)[C@H](OC)C2)CC(=O)[C@H](C)C=C(C)[C@@H](O)[C@@H](OC)C(=O)[C@H](C)C[C@H](C)/C=C/C=C/C=C1C | 42.7% |
| CN(C)c1ccc(S(=O)(=O)O)cc1 | 102% |
| N#CSc1cc(S(N)(=O)=O)ccc1N | 108% |
| CCC1NC(=O)C(NC(=O)c2ncccc2O)C(C)OC(=O)C(c2ccccc2)NC(=O)C2CC(=O)CCN2C(=O)C(Cc2ccc(N(C)C)cc2)N(C)C(=O)C2CCCN2C1=O (centres undefined) (tested in a mixture with another compound) ({Picolinoyl(3-OH)}-T[Abu]P[ξNMePhe(4-NMe2)][ξPip(4-oxo)][Phg]; ester 1-C; configuration not given here) | 79.3% |
| C=CCNc1ccccc1 | 106% |
| CCOC(=O)C(CCC(C)C)C(=O)OCC | 104% |
| Oc1ccccc1O | 95.6% |
| O=c1[nH]nc(SC2CCCCC2)c(=O)[nH]1 | 106% |
| CC(C)C1CCCCC1O (centres undefined) | 96% |
| CCC(C#N)(CC)c1ccccc1 | 90.6% |
| CC(=O)c1ccc(C(C)(C)C)cc1 | 101% |
| CC(C)OC(=O)c1cc(NC(=S)OC(C)C)ccc1Cl | 87.8% |
| Cc1cc2ccccc2c(O)c1C#N | 92.2% |
| OCCN1CCOCC1 | 96.3% |
| CC(=O)Oc1ccc(Br)cc1C(=O)O | 102% |

Each compound was assayed on HT29 colon in the same assay as above. Settings: 10 µM.

| Structure (SMILES) | growth |
| --- | --- |
| N#CC1(Nc2ccc3c4c(cccc24)CC3)CCCCC1 | 89.1% |
| CCCC1(c2ccccc2)NC(=O)NC1=O (centres undefined) | 111% |
| O=C(NN=C1CCCCC1)C(=O)NN=C1CCCCC1 | 98.6% |
| CC1CCCC(CC(N)=O)CC1 (centres undefined) | 85% |
| CC(=O)OC(OC(C)=O)C1CCCO1 (centres undefined) | 106% |
| CCOc1ccc(/C=N/N=C(N)N)cc1OCC | 89.5% |
| COc1ccc2c(NCCCCCCCCNc3c4ccccc4nc4cc(OC)ccc34)c3ccccc3nc2c1 | -100% (active) |
| Nc1ncnc2[nH]ncc12 | 12.3% |
| Cc1ccc(C(=O)c2ccccc2)c(C)c1 | 101% |
| O=C(c1ccc(Cl)cc1)c1ccccc1Cl | 101% |
| COc1cc2c(cc1O)CC[C@@H]1C2CC[C@@]2(C)C1CC[C@@H]2O (some centres undefined) | 22.4% |
| CC(=O)OCC1=CC2OC(=O)C3=COC(OC4OC(CO)C(O)C(O)C4O)C1C32 (centres undefined) | 106% |
| CC1(C)N=C(N)N=C(N)N1c1cccc(Br)c1 | 28.4% |
| C/C(=C\c1ccc([N+](=O)[O-])cc1)C(=O)O | 107% |
| Oc1ccccc1-c1nnco1 | 97.5% |
| CO[C@H]1C[C@@H]2CC[C@@H](C)[C@@](O)(O2)C(=O)C(=O)N2CCCC[C@H]2C(=O)O[C@H]([C@H](C)C[C@@H]2CC[C@@H](O)[C@H](OC)C2)CC(=O)[C@H](C)C=C(C)[C@@H](O)[C@@H](OC)C(=O)[C@H](C)C[C@H](C)/C=C/C=C/C=C1C | 45.3% |
| Cc1cccc(C(=O)N(C(C)C)C(C)C)c1 | 92.8% |
| CN(C)c1ccc(S(=O)(=O)O)cc1 | 102% |
| O=[N+]([O-])c1ccc(/C=C/C=C/c2ccccc2)c(Cl)c1 | 90.3% |

| Structure (SMILES) | growth |
| --- | --- |
| N#CSc1cc(S(N)(=O)=O)ccc1N | 101% |
| CCC1NC(=O)C(NC(=O)c2ncccc2O)C(C)OC(=O)C(c2ccccc2)NC(=O)C2CC(=O)CCN2C(=O)C(Cc2ccc(N(C)C)cc2)N(C)C(=O)C2CCCN2C1=O (centres undefined) (tested in a mixture with another compound) ({Picolinoyl(3-OH)}-T[Abu]P[ξNMePhe(4-NMe2)][ξPip(4-oxo)][Phg]; ester 1-C; configuration not given here) | 43.6% |
| C=CCNc1ccccc1 | 98.4% |
| CCOC(=O)C(CCC(C)C)C(=O)OCC | 94.4% |
| COc1cccc(Sc2ccc([N+](=O)[O-])c3no[n+]([O-])c23)c1 | 30.2% |
| CC1CC(O)CC(C)(C)C1 (centres undefined) | 99.9% |
| Oc1ccccc1O | 92.1% |
| Clc1ccc(-c2n[nH]c3c2Cc2ccccc2-3)cc1Cl | 106% |
| O=c1[nH]nc(SC2CCCCC2)c(=O)[nH]1 | 97.1% |
| CC(C)C1CCCCC1O (centres undefined) | 106% |
| CCC(C#N)(CC)c1ccccc1 | 110% |
| CC(=O)c1ccc(C(C)(C)C)cc1 | 96.7% |
| CC(C)OC(=O)c1cc(NC(=S)OC(C)C)ccc1Cl | 70.5% |
| Cc1cc2ccccc2c(O)c1C#N | 123% |
| OCCN1CCOCC1 | 110% |
| CC(=O)Oc1ccc(Br)cc1C(=O)O | 107% |
| C#CCSc1nnnn1-c1ccc(Br)c(C)c1 | 89.7% |
| c1ccc2c(c1)Sc1ccccc1S2 | 105% |
